MITF inh: inhibitors of MITF, primary screen, MITF inhibitor project, cell-based, luminescence | TRPM1 promoter luciferase, 24 h | inhibition, % (concentration not given with the values) | 0.28% of 37,000 active; in the data active means inhibition above about 85%; inconclusive means no clear call, values can overlap the other calls; inactive means below about 68%;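 further: human melanocyte line stably carrying TRPM1 promoter luciferase reporter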
NOMO-1 viab: NOMO-1 AML cell viability reduction, primary screen, STK33 inhibitor project, CellTiter-Glo luminescence; NOMO-1 AML viability, 72 h; inhibition, % (test concentration not listed); 7.5% of 37,000 active; in the data active means inhibition above about 80%; inconclusive means no clear call, values can overlap the other calls
Shh pathway inh: Hedgehog pathway signaling inhibitors, primary screen, luminescence, Shh-LIGHT2 cells, Gli-luciferase; 2.1% of 22,000 active; Shh-LIGHT2 Gli-luciferase reporter, 30 h; inhibition, % (no concentration beside the values);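 active means mean inhibition across valid replicates above about 65%, limit read from the data; inconclusive means mean under the limit, yet half or more replicates past it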;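 further: pathway switched on by Shh-conditioned medium diluted 1 in 25 in low serum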
An asterisk follows results filed as active; ? = inconclusive; · = no result given. This is a sample that favours compounds with a hit; in the whole collection about 7.9% have one here.

SMILES	MITF inh	NOMO-1 viab	Shh pathway inh
CCOc1ccc2nc(Nc3nc(C)cc(=O)[nH]3)nc(C)c2c1	-6	18	·
COC(=O)c1cc(N2C(=O)C3C4C=CC(C)(O4)C3C2=O)ccc1Cl (stereo not given)	-2	113*	23
Cc1cc(=O)[nH]c(SCC(=O)c2cc(C(C)(C)C)c(O)c(C(C)(C)C)c2)n1	29	17	·
O=S(=O)(Nc1ncccn1)c1ccc(NC(=S)Nc2ccc3c(c2)OCCO3)cc1	-45	-12	·
N#Cc1c(C(F)(F)F)cc(-c2cccs2)nc1SCC(=O)Nc1sc2c(c1C#N)CCC2	56	74	·
C[C@@H]1CN([C@@H](C)CO)C(=O)c2cccc(NC(=O)Nc3ccc(C(F)(F)F)cc3)c2O[C@@H]1CN(C)C(=O)Nc1ccccc1	2	112*	23
COc1cc(NC(=O)COc2ccc3ccccc3c2Br)c(OC)cc1Cl	-29	126*	·
O=S(=O)(c1ccc(Br)cc1)c1nc(-c2ccc(F)cc2)oc1NCc1cccnc1	6	46	·
COc1ccc(NC(=O)Nc2ccc3c(c2)CC(=O)N([C@@H](C)CO)C[C@H](C)[C@@H](CN(C)S(=O)(=O)c2ccc(OC)cc2)O3)cc1	0	20	·
O=C(NCc1nc2ccccc2[nH]1)c1c(F)c(F)c(F)c(F)c1F	22	20	·
COc1ccc2cc1Oc1ccc(cc1)C[C@H]1c3cc(c(OC)cc3CCN1C)Oc1c(OC)c(OC)cc3c1[C@H](C2)N(C)CC3	-61	121*	-26
C[C@H](CO)N1C[C@H](C)[C@H](CN(C)Cc2ccncc2)Oc2ccc(NC(=O)CCCCCC(=O)Nc3ccccc3N)cc2CC1=O	-14	49	·
O=S(=O)(Nc1ncccn1)c1ccc(NC(=S)Nc2ccc(Oc3ccccc3)cc2)cc1	-8	21	·
COc1c(O)c(C(=O)CCc2ccccc2)c(OC)c(OC)c1OC	-18	6	8
COc1ccc(NC(=O)Nc2cccc3c2O[C@@H](CN(C)Cc2ccc(Cl)c(Cl)c2)[C@H](C)CN([C@@H](C)CO)C3=O)cc1	65	111*	-39
COc1ccc(NC(=O)N(C)C[C@@H]2Oc3ccc(NC(=O)Cn4cnnn4)cc3C(=O)N([C@H](C)CO)C[C@H]2C)cc1	-3	-4	·
Cc1cccc(NC(=O)c2ccc(OC(C)C(=O)Nc3ccccc3C(F)(F)F)cc2)c1C (stereo not given)	46	113*	·
C[C@H]1CN([C@@H](C)CO)C(=O)c2cc(NC(=O)Nc3ccc(F)cc3)ccc2O[C@@H]1CN(C)Cc1ccc(C(F)(F)F)cc1	4	14	-8
C[C@@H]1CCCCO[C@H](CN(C)Cc2ccccc2)[C@@H](C)CN([C@H](C)CO)C(=O)c2cc(NC(=O)c3ccccc3)ccc2O1	7	27	-6
C[C@@H]1CN([C@@H](C)CO)C(=O)c2cccc(NC(=O)Nc3ccc(F)cc3)c2O[C@H]1CN(C)Cc1ccc2c(c1)OCO2	38	113*	-34
COc1ccc(-c2cc(=O)c3c(O)cc(O)cc3o2)cc1	-24	-4	-11
NC(=O)OCC(O)COc1ccc(Cl)cc1 (stereo not given)	-10	20	-56
C[C@@H]1CN([C@H](C)CO)C(=O)c2cccc(NC(=O)C3CCCCC3)c2O[C@@H]1CN(C)C(=O)Nc1ccc(F)cc1	-3	-6	11
COc1ccc(NC(=O)Nc2cccc3c2O[C@H](CN(C)S(=O)(=O)c2ccc(OC)cc2)[C@@H](C)CN([C@H](C)CO)C3=O)cc1	-36	-1	-8
CC(C)CNc1nc(SCC(N)=O)nc(N2CCOCC2)n1	-5	-9	·
SMILES	MITF inh	NOMO-1 viab	Shh pathway inh
CCc1nc(SCC(=O)Nc2ccc(Br)cc2)n[nH]1	-2	-3	·
C=CCNC(=S)N1N=C2c3ccccc3CCC2C1c1ccccc1Cl (stereo not given)	6	109*	·
C[C@@H]1CCCCO[C@@H](CN(C)Cc2ccc(C(=O)Nc3ccccc3N)cc2)[C@@H](C)CN([C@H](C)CO)C(=O)c2cc(NC(=O)c3ccccc3)ccc2O1	24	141*	·
C[C@@H]1CN([C@@H](C)CO)C(=O)c2cc(NS(=O)(=O)c3ccc(Cl)cc3)ccc2O[C@@H]1CN(C)Cc1ccc(Cl)c(Cl)c1	49	116*	-7
C/C=C(/C)C(=O)OC1c2c(ccc3ccc(=O)oc23)OC(C)(C)C1OC(=O)/C(C)=C\C (stereo not given)	30	111*	61
N#Cc1c(NC(=O)COc2ccc3c(-c4ccccc4)cc(=O)oc3c2)sc2c1CCC2	12	96*	·
COc1ccc(NC(=O)N(C)C[C@H]2Oc3ccc(NC(=O)Nc4cccc5ccccc45)cc3C(=O)N([C@H](C)CO)C[C@H]2C)cc1	-1	22	·
O=C1C(=O)N(Cc2ccco2)C(c2cccc(Cl)c2)C1C(=O)c1ccco1 (stereo not given)	-3	13	·
C[C@@H]1CN([C@@H](C)CO)C(=O)c2cccc(NC(=O)C3CCOCC3)c2O[C@@H]1CN(C)S(=O)(=O)c1ccc(Cl)cc1	-3	0	7
O=C(c1cccs1)N1c2ccccc2Sc2ccccc21	17	48	·
Cc1ccc(S(=O)(=O)Nc2ccc3c(c2)CC(=O)N([C@@H](C)CO)C[C@H](C)[C@H](CN(C)Cc2ccc(-c4ccccc4)cc2)O3)cc1	26	49	-8
COc1cc(Cl)c(C(Nc2ccccn2)c2cc(Cl)c3cccnc3c2O)cc1OC (stereo not given)	63	110*	·
COc1ccc(C(Nc2ccccn2)c2cc(Cl)c3cccnc3c2O)cc1[N+](=O)[O-] (stereo not given)	45	113*	·
O=C(CN1C(=O)c2ccccc2S1(=O)=O)Nc1ccc2c(c1)OCCO2	51	-8	·
C[C@H](CO)N1C[C@H](C)[C@H](CN(C)CC2CCCCC2)Oc2ccc(NS(=O)(=O)c3ccc(F)cc3)cc2CC1=O	-7	104*	-10
COC(=O)Nc1nc2ccc(S(=O)c3ccccc3)cc2[nH]1 (stereo not given)	27	102*	-62
N#C/C(=C(\O)c1ccc(C(=O)c2ccccc2)cc1)c1nc2ccccc2s1	31	35	96*
O=C(CNC(=O)c1cn(-c2ccccc2)nc1-c1ccccc1)c1ccccc1	-75	6	·
COC(=O)c1c(-c2c(Cl)cccc2Cl)noc1NC(=O)NCc1ccccc1	5	104*	38
CC(C)(C)c1ccc(OCC(=O)Nc2cccnc2)c(Br)c1	-14	28	·
O=c1cc(NCc2ccccc2)[nH]nc1-c1ccccc1	-37	-10	·
CN1C(=O)c2ccccc2NC(=O)[C@]12O[C@@H]2c1cccc(O)c1	5	24	-15
O=C(CCN1CCCCC1)Nc1ccc(Cl)cc1	9	-16	-15
Cc1cc(C(=O)CSc2nnc3ccccn23)c(C)n1Cc1ccccc1	67	17	·

From PubChem BioAssay
